± gives the standard deviation.

Experiment [1] deals with MILI (PIWIL2) piRISC loaded with piRNA #1 (26 nt). Put plainly: pre-steady-state target cleavage rate (min^-1); guide: piRNA #1 5'p-UGAGGUAGUAGGUUGUAUAGUAUCCA; higher = faster piRNA-guided slicing of the target. Conditions: auxiliary factor: 500 nM mouse GTSF1. In outline:
(§1)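 For Cleave-'n-Seq, a transcribed, DNA-blocked target RNA library […] met 1 nM active affinity-purified piRISC with one synthetic guide at 33 °C for 0–8 or 0–960 min in HEPES–potassium acetate buffer, with or without 500 nM GTSF1 partner protein. Uncleaved targets were sequenced and normalised to depth and weakly complementary targets, with three trials pooled and k3 capped at 0.0001 min^-1. A burst-and-steady-state fit supplied the pre-steady-state cleavage rate.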

Experiment [2] relates to EfPiwi piRISC loaded with piRNA #1 (26 nt). Kind of experiment: pre-steady-state target cleavage rate (min^-1); auxiliary factor: 500 nM Ephydatia muelleri Gtsf1; guide: piRNA #1 5'p-UGAGGUAGUAGGUUGUAUAGUAUCCA; MIWI and MILI are mouse PIWI proteins and EfPiwi is from a freshwater sponge; tags in brackets are library labels; higher = faster piRNA-guided slicing of the target. In outline:
as §1

Consider GGAGACCAUAACUAUACAACCUACUACCUCA, for which the “pre-steady-state target cleavage rate” value is 0.135 ± 0.0094 in experiment [1] and 0.138 ± 0.043 in experiment [2].
Turning to GGAGUCGAUACUAUACAACCAACUACCUCA, the “pre-steady-state target cleavage rate” value in experiment [1] stood at 0.0053 ± 0.0019; in experiment [2], 0.00517 ± 0.002.
On to GGAGACCAUACUAUACAACCUUCUACCUCA, for which the “pre-steady-state target cleavage rate” value in experiment [1] stood at 0.00761 ± 0.0026; in experiment [2] it was 0.00625 ± 0.0028.
With GGAGACCAUACUAUACGACCUACUACCUCA, the “pre-steady-state target cleavage rate” value in experiment [1] stood at 0.0852 ± 0.016; in experiment [2], 0.0094 ± 0.0037.
For the sequence GGAGUGGAUACUAUACAAGCUAGUACCUCA, the entries for the “pre-steady-state target cleavage rate” value in experiment [1] and in experiment [2] were 0.0743 ± 0.014 and 0.00287 ± 0.0014, respectively.
The corresponding values for GGAGAGGUUACAAUACAACCUACUACCUCA are 0.181 ± 0.014 and 0.00504 ± 0.0035.
The corresponding values for GGAGACGAUACUAUGACAACCUACUACCUCA are 0.186 ± 0.017 and 0.00896 ± 0.0044.
In the case of GGAGUGGAUACUAUACAACGCUACUACCUCA, the “pre-steady-state target cleavage rate” value in experiment [1] was 0.0044 ± 0.0029; in experiment [2] it was 0.00636 ± 0.003.
For the sequence GGAGAGCAUACUAUACAUCCUACUACCUCA, the “pre-steady-state target cleavage rate” value in experiment [1] is 0.335 ± 0.02; in experiment [2] it was 0.00491 ± 0.0024.
With GGAGAGGAUACUAAACAACCUACUACCUGA, the “pre-steady-state target cleavage rate” value in experiment [1] was determined as 0.0485 ± 0.011; in experiment [2], 0.00273 ± 0.0018.
Consider GGAGAGGAUACUAUACAAACCUACUACCUCA, for which the “pre-steady-state target cleavage rate” value in experiment [1] came to 0.00683 ± 0.0028; in experiment [2], 0.0671 ± 0.028.
GGAGACCUAACUACUACAACCUACUACCUCA: the “pre-steady-state target cleavage rate” value in experiment [1] was determined as 0.107 ± 0.026; in experiment [2], 0.00946 ± 0.0059.
As to GGAGACCUUUCUAUACAACCUAGUACCUCA, the “pre-steady-state target cleavage rate” value worked out at 0.0267 ± 0.0078 in experiment [1] and 0.00465 ± 0.0038 in experiment [2].
The like results for GGAGAGGAUAUUAUACAACCUACUACCUCA were, in that order, 0.157 ± 0.0082 and 0.0615 ± 0.023.
The corresponding values for GGAGACGAUACUAUAGAACGUACUACCUCA are 0.0134 ± 0.0023 and 0.00177 ± 0.0015.
The corresponding values for GGAGACCUUACUAUACAACCUAGUACCACA are 0.00907 ± 0.0036 and 0.00255 ± 0.0023.
Take GGAGAGGAUACUAUUCAACCUACUACCUGA: the entries for the “pre-steady-state target cleavage rate” value in experiment [1] and in experiment [2] were 0.0595 ± 0.0098 and 0.00319 ± 0.0018, respectively.
The like results for GGAGAGGAUACUAUAGAUCCUACUACCUCA were, in that order, 0.242 ± 0.024 and 0.00654 ± 0.0034.
The like results for GGAGUGGAUACUAUACAACCUACUACCCA were, in that order, 0.0544 ± 0.013 and 0.00631 ± 0.0022.
For GGAGUGGAUACUAUACUACCUACAACCUCA, the “pre-steady-state target cleavage rate” value amounted to 0.117 ± 0.0096 in experiment [1] and 0.00209 ± 0.0019 in experiment [2].
The corresponding values for GGAGACCAUACUAUACAACCUCACUACCUCA are 0.00609 ± 0.0028 and 0.0127 ± 0.0078.
The like results for GGAGACCUUACUAUACAACCUACUAGCUCA were, in that order, 0.145 ± 0.02 and 0.00255 ± 0.0017.
The like results for GGAGACCAUAGCUAUACAACCUACUACCUCA were, in that order, 0.121 ± 0.014 and 0.0108 ± 0.0051.
Consider GGAGAGGAUACUUUACAUCCUACUACCUCA, for which the figures for the “pre-steady-state target cleavage rate” value in experiment [1] and in experiment [2] were 0.253 ± 0.016 and 0.00455 ± 0.0027, respectively.
Turning to GGAGACCUAUCUAUACAACCUACUACCUACA, the “pre-steady-state target cleavage rate” value in experiment [1] stood at 0.0858 ± 0.015; in experiment [2] it was 0.00445 ± 0.0039.
The like results for GGAGACCUAUCUAUAACAACCUACUACCUCA were, in that order, 0.0615 ± 0.012 and 0.00453 ± 0.0037.
The like results for GGAGACCUAACUAUACAUCCUACUACCUGA were, in that order, 0.116 ± 0.039 and 0.00344 ± 0.0029.
As for GGAGACGAUACUAUACAUCCUACAACCUCA, the “pre-steady-state target cleavage rate” value in experiment [1] is 0.287 ± 0.022; in experiment [2] it was 0.00566 ± 0.0028.
The like results for GGAGACCUAAGUAAACAACCUACUACCUCA were, in that order, 0.0128 ± 0.0033 and 0.00575 ± 0.004.
The corresponding values for GGAGACGAUACUAUACCAACCUACUACCUCA are 0.0605 ± 0.013 and 0.0123 ± 0.0043.
The like results for GGAGUGGAUACUAUAGAACCUUCUACCUCA were, in that order, 0.00415 ± 0.0015 and 0.00334 ± 0.0018.
On to GGAGACCUAUCAUAACAACCUACUACCUCA, for which the “pre-steady-state target cleavage rate” value is 0.0143 ± 0.0053 in experiment [1] and 0.00531 ± 0.0037 in experiment [2].
The corresponding values for GGAGAGGAUACUAUACAACGUUCUACCUCA are 0.00213 ± 0.0019 and 0.00409 ± 0.0022.
The corresponding values for GGAGACCAUACUAUACAUCCUACUAGCUCA are 0.152 ± 0.024 and 0.00265 ± 0.0024.
Turning to GGAGACGAUACUAAUACAACCUACUACCUCA, the “pre-steady-state target cleavage rate” value in experiment [1] stood at 0.134 ± 0.01; in experiment [2], 0.0773 ± 0.031.
Turning to GGAGAGGAUACUAUACUACCUACUACCUCA, the “pre-steady-state target cleavage rate” value in experiment [1] was determined as 0.173 ± 0.011; in experiment [2], 0.00925 ± 0.0043.
Regarding GGAGAGGCAUACUAUACAACCUACUACCUCA, the results for the “pre-steady-state target cleavage rate” value in experiment [1] and in experiment [2] were 0.177 ± 0.014 and 0.0477 ± 0.017, respectively.
The like results for GGAGAGGAUACUAUACUACCUACUUCCUCA were, in that order, 0.0617 ± 0.016 and 0.00269 ± 0.002.
Take GGAGAGGAUACUAUACAACAUACUACCUCA: the entries for the “pre-steady-state target cleavage rate” value in experiment [1] and in experiment [2] were 0.0488 ± 0.0058 and 0.0063 ± 0.0023, respectively.
GGAGUGGAUACUAUACAACAUACUACCUCA: the “pre-steady-state target cleavage rate” value in experiment [1] was found to be 0.0845 ± 0.0098; in experiment [2], 0.00987 ± 0.0037.
For the sequence GGAGUGGUUACAAUACAACCUACUACCUCA, the “pre-steady-state target cleavage rate” value came to 0.172 ± 0.011 in experiment [1] and 0.00789 ± 0.0035 in experiment [2].
As to GGAGACCUUACAUUACAACCUACUACCUCA, the “pre-steady-state target cleavage rate” value was 0.0294 ± 0.0055 in experiment [1] and 0.00334 ± 0.0033 in experiment [2].
For the sequence GGAGUCGAUACUAUACAACCUACUACCACA, the “pre-steady-state target cleavage rate” value was 0.175 ± 0.014 in experiment [1] and 0.0037 ± 0.0015 in experiment [2].
For the sequence GGAGACCUUACUAUACAACCUACUACCUACA, the entries for the “pre-steady-state target cleavage rate” value in experiment [1] and in experiment [2] were 0.109 ± 0.017 and 0.00473 ± 0.0031, respectively.
Turning to GGAGUGGAUACUAUACAAGCUACUACCUCA, the entries for the “pre-steady-state target cleavage rate” value in experiment [1] and in experiment [2] were 0.233 ± 0.013 and 0.008 ± 0.0032, respectively.
With “GGAGUGGAUACUAUACAACCUACUACCUCA [g2:g26:cont:t1A]”, the figures for the “pre-steady-state target cleavage rate” value in experiment [1] and in experiment [2] were 0.2 ± 0.011 and 0.176 ± 0.056, respectively.
GGAGACGAUACUAUACAACCUACUCCUCA: the “pre-steady-state target cleavage rate” value in experiment [1] amounted to 0.0114 ± 0.0032; in experiment [2], 0.0048 ± 0.0022.
The corresponding values for GGAGAGGAUACUAUACAACCUACUACCUAA are 0.125 ± 0.011 and 0.0131 ± 0.0058.
Take GGAGACGAUACUAUUCAACCUACUACCUGA: the “pre-steady-state target cleavage rate” value in experiment [1] worked out at 0.105 ± 0.017; in experiment [2] it was 0.00421 ± 0.0019.
As for GGAGACGAUACUAUCCAACCUACUACCUCA, the results for the “pre-steady-state target cleavage rate” value in experiment [1] and in experiment [2] were 0.175 ± 0.016 and 0.00717 ± 0.0028, respectively.
The like results for GGAGUGGAAACUAUACAACCUACUACCACA were, in that order, 0.129 ± 0.018 and 0.00336 ± 0.0029.
The corresponding values for GGAGAGGAUACAAUACAACCUACUUCCUCA are 0.0281 ± 0.0083 and 0.00257 ± 0.002.
For GGAGAGGAAUCUAUACAACCUACUACCUCA, the “pre-steady-state target cleavage rate” value was found to be 0.199 ± 0.015 in experiment [1] and 0.00943 ± 0.0056 in experiment [2].
Take GGAGAGGAUACUUACAACCUACUACCUCA: the “pre-steady-state target cleavage rate” value in experiment [1] turned out to be 0.125 ± 0.012; in experiment [2], 0.00543 ± 0.0036.
As for GGAGAGGAUACUAUACAACCUACUAGCCUCA, the “pre-steady-state target cleavage rate” value in experiment [1] turned out to be 0.123 ± 0.02; in experiment [2] it was 0.00421 ± 0.0018.
Turning to GGAGUGGAUACUCAUACAACCUACUACCUCA, the entries for the “pre-steady-state target cleavage rate” value in experiment [1] and in experiment [2] were 0.161 ± 0.012 and 0.0153 ± 0.0069, respectively.
The like results for GGAGACGAUACUAUACAAGCUACUACGUCA were, in that order, 0.205 ± 0.032 and 0.00352 ± 0.0014.
The like results for GGAGACGAUACUAUACAACCUACUAGCUGA were, in that order, 0.0101 ± 0.0055 and 0.00481 ± 0.0027.
The like results for GGAGACCUUACUAUACAACCUACUACCUCCA were, in that order, 0.133 ± 0.014 and 0.00652 ± 0.0028.
In the case of GGAGUGGAUACUAUUCAUCCUACUACCUCA, the entries for the “pre-steady-state target cleavage rate” value in experiment [1] and in experiment [2] were 0.265 ± 0.016 and 0.0078 ± 0.0036, respectively.
The corresponding values for GGAGAGGAUACUAUACAACCUACUACACUCA are 0.136 ± 0.019 and 0.00522 ± 0.0018.
The like results for GGAGACGAUCUAUACAACCUACUACCUCA were, in that order, 0.174 ± 0.013 and 0.0198 ± 0.01.
The corresponding values for GGAGACCUACCUAUACAACCUACUACCUCA are 0.117 ± 0.026 and 0.0239 ± 0.012.
In the case of GGAGACCUAUCUUAUACAACCUACUACCUCA, the “pre-steady-state target cleavage rate” value in experiment [1] came out at 0.145 ± 0.031; in experiment [2] it was 0.0118 ± 0.0052.
The corresponding values for GGAGAGGAUACUAUACAUCCUUCUACCUCA are 0.0216 ± 0.0041 and 0.00362 ± 0.0026.
With GGAGACCUUACUAUACAACCUACUACCGUCA, the “pre-steady-state target cleavage rate” value was determined as 0.132 ± 0.02 in experiment [1] and 0.0112 ± 0.0047 in experiment [2].
